Results filed as inconclusive are left out. The source made the active and inactive calls. Unless noted, calls come from the whole dose curve.
Key:
[1] = Nuclear factor erythroid 2-related factor 2/antioxidant responsive element (Nrf2/ARE) small molecule agonists: qHTS cell viability counter screen in human keratinocytes (AID 1919968; active = well fitted curve in the direction sought with a large enough effect in the repeat runs; an effect the other way counts as inactive or inconclusive; note: nearly all actives have a fitted effect of over 55% in size; note: potency is the fitted concentration of half-maximal effect)
Procedure, shortened: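 KeratinoSens cells (HaCaT keratinocytes stably carrying an ARE-luciferase reporter) were seeded at 1,500 cells/well and rested 5 h at 37 C/5% CO2. They were then exposed to compounds in DMSO for 23 h. Viability was read by CellTiter-Fluor fluorescence after 1 h.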

[2] = Nuclear factor erythroid 2-related factor 2/antioxidant responsive element (Nrf2/ARE) small molecule agonists: luciferase reporter gene qHTS assay in human keratinocytes (AID 1919969); note: nearly all actives have a fitted effect of over 35% in size; note: potency is the fitted concentration of half-maximal effect
[3] = target: Gonadotropin-releasing hormone receptor (Homo sapiens) (UniProt P30968); experiment: Human gonadotropin-releasing hormone receptor (GnRHR) small molecule agonists, calcium flux assay in GnRHR-HEK293 cells (AID 1920063); note: nearly all actives have a fitted effect of over 35% in size
Procedure, shortened: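 HEK293 cells stably expressing human GnRHR were plated 18 h at 37 °C, loaded with calcium dye 1 h at 37 °C, then given compound in agonist mode; fluorescence (Ex/Em 480/540) read kinetically for 3 min at 1 s intervals.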

[4] = target: KiSS-1 receptor (Homo sapiens) (UniProt Q969F8); experiment: Human kisspeptin (KISS1R) small molecule agonists, calcium flux assay in KISS1R-HEK293 cells (AID 1920064; active = well fitted curve in the direction sought with a large enough effect in the repeat runs; an effect the other way counts as inactive or inconclusive)
Procedure, shortened: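 HEK293 cells stably expressing human KISS1R were plated 18 h at 37 °C, loaded with calcium dye for 1 h at 37 °C, then given compound by pin tool. Fluorescence (Ex/Em 480/540) was read kinetically for 3 min.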

[5] = G protein-coupled receptor (GPCR) small molecule agonists, calcium flux assay: HEK293 wild type cell line counter screen (AID 1920065)
Procedure, shortened: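 Cells were plated and cultured 18 h at 37 C/5% CO2, then loaded with calcium dye for 1 h at 37 C. Compounds in DMSO were pin-transferred in agonist mode, and fluorescence (Ex/Em 480/540) was read kinetically for 3 min at 1 s intervals.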

[6] = p53 small molecule agonists, cell-based qHTS assay with human liver microsomes (AID 1963577);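 note: p53 response element beta-lactamase reporter cells with liver microsomes plus NADPH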
Procedure, shortened: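 HLM-supplemented p53RE-bla reporter assay: 16 h compound exposure at 37 C, microsomes and NADPH each 0.5 mg/mL final, read by fluorescence intensity.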

[7] = p53 small molecule agonists, cell-based qHTS assay with rat liver microsomes (AID 1963578)
Procedure, shortened: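 Quantitative HTS of the Tox21 10K library: p53RE-bla cells, rat liver microsomes plus NADPH at 0.5 mg/mL final each, 16 h at 37 C, beta-lactamase fluorescence detection.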

[8] = p53 small molecule agonists, cell-based qHTS assay with human liver microsomes: qHTS cell viability counter screen (AID 1963579); note: nearly all actives have a fitted effect of over 45% in size
Procedure, shortened: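 Viability of p53RE-bla cells is measured as CellTiter-Glo luminescence following a 16 h, 37 C incubation with compound, liver microsomes from human donors and NADPH.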

[9] = p53 small molecule agonists, cell-based qHTS assay with rat liver microsomes: qHTS cell viability counter screen (AID 1963580); note: nearly all actives have a fitted effect of over 45% in size
Procedure, shortened: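 In HCT-116 cells carrying a p53 response element-bla reporter, compounds were metabolically activated in situ by rat liver microsomes with NADPH over 16 h. Cell ATP content then served as the cytotoxicity measure.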

[10] = p53 small molecule agonists, cell-based qHTS assay: qHTS cell viability counter screen (AID 1963581); note: nearly all actives have a fitted effect of over 45% in size
Procedure, shortened: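 p53RE-bla HCT-116 cells were exposed to compounds for 16 h at 37 C; after the beta-lactamase FRET read in the same wells, CellTiter-Glo was added and luminescence (intracellular ATP) read after 30 min at room temperature.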

[11] = p53 small molecule agonists, cell-based qHTS assay (AID 1963582; active = well fitted activation curve with a large enough effect in the signal ratio in the repeat runs, not every such curve was filed as active; the % refers to the signal ratio; note: potency is the fitted concentration of half-maximal effect)
Procedure, shortened: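 p53RE-bla beta-lactamase reporter cells rested 5 h at 37 C/5% CO2, then received compounds in DMSO by pin transfer and were incubated 16 h at 37 C. LiveBLAzer B/G FRET substrate was loaded for 2 h at room temperature before fluorescence reading.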

[12] = target: 5-hydroxytryptamine receptor 2A (Homo sapiens) (UniProt P28223); experiment: 5-hydroxytryptamine receptor 2A (HTR2A) small molecule antagonists, cell-based qHTS assay (AID 1963586); note: nearly all actives have a fitted effect of over 45% in size
Procedure, shortened: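 Antagonist-mode intracellular calcium assay: DOI (4 nM) added after 5 min compound pre-incubation at room temperature to dye-loaded HTR2A-CHO cells. Fluorescence followed for 3 min, sampled every second.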

[13] = target: 5-hydroxytryptamine receptor 2A (Homo sapiens) (UniProt P28223); experiment: 5-hydroxytryptamine receptor 2A (HTR2A) small molecule agonists, cell-based qHTS assay (AID 1963587); note: nearly all actives have a fitted effect of over 30% in size
Procedure, shortened: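 HTR2A-CHO cells, plated 18 h at 37 C/5% CO2, dye-loaded 1 h at 37 C; compounds in DMSO added by pin tool (agonist mode). Intracellular calcium flux read as kinetic fluorescence on FDSS over 2 min at 1 s intervals.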

[14] = target: Muscarinic acetylcholine receptor M1 (Homo sapiens) (UniProt P11229); experiment: Cholinergic receptor muscarinic 1 (CHRM1) small molecule antagonists, cell-based qHTS assay (AID 1963588); note: nearly all actives have a fitted effect of over 40% in size
Procedure, shortened: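 CHRM1-CHO calcium-flux assay, antagonist mode. Cells were seeded 18 h, dye-loaded 1 h at 37 C and given compound for 5 min at RT, then acetylcholine was added at 50nM. FDSS fluorescence was read 3 min; 15 concentrations, three runs.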

[15] = target: Muscarinic acetylcholine receptor M1 (Homo sapiens) (UniProt P11229); experiment: Cholinergic receptor muscarinic 1 (CHRM1) small molecule agonists, cell-based qHTS assay (AID 1963589); note: nearly all actives have a fitted effect of over 35% in size
Procedure, shortened: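 CHO cells stably expressing human CHRM1, seeded 18 h at 37 C/5% CO2, dye-loaded 1 h at 37 C, then given compound in agonist mode; intracellular calcium fluorescence read kinetically at 1 s intervals. Fifteen concentrations, three independent runs.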

[16] = cAMP Responsive Elements (CRE) small molecule antagonists, cell-based qHTS assay (AID 1963591; active = well fitted inhibition curve with a large enough effect in the signal ratio in the repeat runs, not every such curve was filed as active; the % refers to the signal ratio)
Procedure, shortened: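 CRE-bla HEK293T cells were plated 18 h at 37 °C/5% CO2, pinned with compound in DMSO, then stimulated with NKH477 at 0.25 uM final for 3 h. LiveBLAzer B/G FRET substrate was added and plates incubated 2 h at room temperature.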

[17] = target: Beta-2 adrenergic receptor (Homo sapiens) (UniProt P07550); experiment: Adrenergic beta2 receptor (ADRB2) small molecule antagonists, cell-based qHTS assay (AID 1963592); note: series mostly up to about 92 µM; nearly all actives have a fitted effect of over 50% in size
Procedure, shortened: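 Cells (CHO, stable ADRB2 overexpression) incubated 18-20hr at 37C; compounds added from DMSO; agonist mix (1nM isoproterenol, 100uM IBMX, 25uM Ro-20-1724) added; 0.5hr RT; d2-cAMP and anti-cAMP-cryptate added; 1hr RT; 665/615 nm read.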

[18] = target: D(2) dopamine receptor (Homo sapiens) (UniProt P14416); experiment: Dopamine D2 receptor (DRD2) small molecule agonists, cell-based qHTS assay (AID 1963594); note: nearly all actives have a fitted effect of over 35% in size
Procedure, shortened: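 HEK293 cells stably expressing DRD2 were cultured 24 h at 37 C, then given Ro20-1724 (0.1 mM final) and compounds for 10 min at room temperature. NKH477 (200nM) was then added for 30 min. cAMP was read by HTRF.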

[19] = cAMP Responsive Elements (CRE) small molecule agonists, cell-based qHTS assay (AID 1963590)
Procedure, shortened: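 CRE-bla HEK 293T cells in DMEM with 10% dialyzed FBS, NEAA, pyruvate and 25 mM HEPES were plated 18 h at 37 C/5% CO2, then exposed to compounds in DMSO for 3 h before LiveBLAzer B/G FRET substrate addition.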

[20] = target: D(2) dopamine receptor (Homo sapiens) (UniProt P14416); experiment: Dopamine D2 receptor (DRD2) small molecule antagonists, cell-based qHTS assay (AID 1963595; active = well fitted inhibition curve with a large enough effect in the signal ratio in the repeat runs, with a control signal flat; the % refers to the signal ratio)
Procedure, shortened: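 HEK293 cells stably expressing DRD2, preincubated with 0.1 mM Ro20-1724 and compounds 10 min, were stimulated with 200 nM NKH477 plus 12 nM quinpirole for 30 min at room temperature; cAMP measured by HTRF (665/620 nm).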
% is set by controls: 0 for no effect and ±100 for the full control effect.

Chain of Muscarinic acetylcholine receptor M1 (Homo sapiens) (P11229 whole entry, looked up): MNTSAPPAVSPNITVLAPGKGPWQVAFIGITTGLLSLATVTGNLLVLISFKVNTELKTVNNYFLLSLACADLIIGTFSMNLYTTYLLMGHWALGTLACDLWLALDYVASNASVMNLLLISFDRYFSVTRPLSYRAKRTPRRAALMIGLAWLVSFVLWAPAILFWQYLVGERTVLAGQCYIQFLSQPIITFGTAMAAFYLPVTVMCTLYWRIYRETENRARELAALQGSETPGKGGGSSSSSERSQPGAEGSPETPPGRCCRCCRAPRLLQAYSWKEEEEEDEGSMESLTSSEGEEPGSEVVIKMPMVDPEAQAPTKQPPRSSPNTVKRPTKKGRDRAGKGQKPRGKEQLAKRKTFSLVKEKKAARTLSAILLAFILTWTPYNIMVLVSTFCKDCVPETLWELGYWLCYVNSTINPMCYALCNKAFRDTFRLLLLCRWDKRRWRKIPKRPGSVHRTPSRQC
Chain of Gonadotropin-releasing hormone receptor (Homo sapiens) (P30968 whole entry, looked up): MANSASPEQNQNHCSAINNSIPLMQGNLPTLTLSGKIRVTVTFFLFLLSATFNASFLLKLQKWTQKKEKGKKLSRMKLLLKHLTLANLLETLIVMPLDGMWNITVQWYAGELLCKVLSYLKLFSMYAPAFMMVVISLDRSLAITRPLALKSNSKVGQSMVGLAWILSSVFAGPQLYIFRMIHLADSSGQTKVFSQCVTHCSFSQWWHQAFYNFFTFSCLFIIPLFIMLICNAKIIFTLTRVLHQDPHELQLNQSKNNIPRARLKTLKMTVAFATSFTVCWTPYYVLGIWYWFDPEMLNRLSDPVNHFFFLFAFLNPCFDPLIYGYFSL
Chain of D(2) dopamine receptor (Homo sapiens) (P14416 whole entry, looked up): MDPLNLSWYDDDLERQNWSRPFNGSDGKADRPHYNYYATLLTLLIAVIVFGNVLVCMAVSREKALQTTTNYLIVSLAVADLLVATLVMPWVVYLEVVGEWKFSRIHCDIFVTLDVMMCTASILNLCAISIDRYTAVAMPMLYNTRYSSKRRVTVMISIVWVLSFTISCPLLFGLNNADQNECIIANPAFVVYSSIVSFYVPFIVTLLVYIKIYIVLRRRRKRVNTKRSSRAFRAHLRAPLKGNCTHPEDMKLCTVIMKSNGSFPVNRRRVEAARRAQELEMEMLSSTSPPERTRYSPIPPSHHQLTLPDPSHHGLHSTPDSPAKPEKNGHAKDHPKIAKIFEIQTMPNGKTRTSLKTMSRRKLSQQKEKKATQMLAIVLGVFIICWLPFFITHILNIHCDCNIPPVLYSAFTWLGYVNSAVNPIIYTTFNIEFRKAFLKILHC
Chain of 5-hydroxytryptamine receptor 2A (Homo sapiens) (P28223 whole entry, looked up): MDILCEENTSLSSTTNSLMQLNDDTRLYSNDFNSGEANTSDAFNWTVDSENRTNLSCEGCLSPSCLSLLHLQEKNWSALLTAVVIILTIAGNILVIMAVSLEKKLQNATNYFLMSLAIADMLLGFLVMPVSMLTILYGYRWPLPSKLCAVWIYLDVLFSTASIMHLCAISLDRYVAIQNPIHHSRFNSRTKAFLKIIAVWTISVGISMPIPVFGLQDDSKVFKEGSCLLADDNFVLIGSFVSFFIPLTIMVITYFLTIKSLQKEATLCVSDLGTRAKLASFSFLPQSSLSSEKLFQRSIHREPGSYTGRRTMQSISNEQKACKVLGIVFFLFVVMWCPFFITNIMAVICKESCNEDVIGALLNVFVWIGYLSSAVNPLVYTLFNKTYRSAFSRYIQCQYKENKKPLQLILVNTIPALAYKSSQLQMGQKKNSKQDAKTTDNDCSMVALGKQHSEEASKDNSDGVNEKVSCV
Chain of Beta-2 adrenergic receptor (Homo sapiens) (P07550 whole entry, looked up): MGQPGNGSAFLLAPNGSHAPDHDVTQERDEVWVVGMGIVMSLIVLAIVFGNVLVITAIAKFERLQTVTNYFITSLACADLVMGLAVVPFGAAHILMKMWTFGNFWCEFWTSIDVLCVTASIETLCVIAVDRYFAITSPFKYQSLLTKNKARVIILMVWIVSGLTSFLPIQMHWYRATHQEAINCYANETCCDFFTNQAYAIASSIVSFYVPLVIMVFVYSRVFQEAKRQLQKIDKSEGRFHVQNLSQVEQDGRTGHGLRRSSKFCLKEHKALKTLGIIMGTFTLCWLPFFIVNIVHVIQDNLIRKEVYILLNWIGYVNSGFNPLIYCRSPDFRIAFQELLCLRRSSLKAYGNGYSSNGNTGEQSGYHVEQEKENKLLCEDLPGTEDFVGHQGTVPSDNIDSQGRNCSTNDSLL
Chain of KiSS-1 receptor (Homo sapiens) (Q969F8 whole entry, looked up): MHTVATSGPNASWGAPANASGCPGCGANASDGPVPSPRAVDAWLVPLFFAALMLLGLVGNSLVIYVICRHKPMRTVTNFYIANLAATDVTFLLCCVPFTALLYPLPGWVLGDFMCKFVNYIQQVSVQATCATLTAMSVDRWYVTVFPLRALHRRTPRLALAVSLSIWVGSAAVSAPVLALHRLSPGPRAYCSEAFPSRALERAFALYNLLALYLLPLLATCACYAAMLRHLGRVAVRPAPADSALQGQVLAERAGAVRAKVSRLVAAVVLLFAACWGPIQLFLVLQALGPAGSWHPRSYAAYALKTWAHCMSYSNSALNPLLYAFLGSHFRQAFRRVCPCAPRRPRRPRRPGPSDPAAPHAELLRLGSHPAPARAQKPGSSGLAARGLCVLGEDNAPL

O=C(NCC1CN(c2ccc(N3CCOCC3=O)cc2)C(=O)O1)c1ccc(Cl)s1 (stereo not given)
inactive: Potency [1] | Potency [2] | Potency [3] | outcome [4] | outcome [5] | Potency [6] | Potency [7] | Potency [8] | Potency [9] | Potency [10] | Potency [11] | Potency [12] | Potency [13] | Potency [14] | Potency [15] | Potency [16] | Potency [17] | Potency [18]

Cc1cccn2c(=O)c(-c3nnn[nH]3)cnc12
inactive: activity change, negative = cytotoxicity [1] 0.925% [at 19 µM] | activity, positive = activation [2] -2.87% [at 19 µM] | activity change [3] -0.454% [at 11.8 µM, hits give high values] | activation [4] 0.024% [at 15.8 µM] | activation [5] -0.181% [at 11.8 µM] | activation [6] 6.61% [at 13.5 µM] | activation [7] 0.054% [at 13.6 µM] | activity change, negative = cytotoxicity [8] -18.5% [at 13.5 µM] | activity change, negative = cytotoxicity [9] -1.1% [at 13.5 µM] | activity change, negative = cytotoxicity [10] -1.22% [at 13.5 µM] | activation [11] 1.33% [at 13.5 µM] | activity, negative = inhibition [12] 5.08% [at 12.7 µM] | activation [13] 1.65% [at 15.9 µM] | activity, negative = inhibition [14] -2.73% [at 12.6 µM] | activation [15] -0.574% [at 15.8 µM] | activity change, negative = inhibition [16] 5.45% [at 18.9 µM] | activity change, negative = inhibition [17] 1.4% [at 19 µM] | activation [18] 2.69% [at 19 µM]

CCCCOC(=O)C(C)CC (stereo not given)
inactive: Potency [1] | Potency [2] | Potency [3] | outcome [4] | outcome [5] | Potency [6] | Potency [7] | Potency [8] | Potency [9] | Potency [10] | Potency [11] | Potency [12] | Potency [13] | Potency [14] | Potency [15] | Potency [19] | Potency [17] | Potency [18] | Potency [20]

CCCCC/C=C/CC(=O)OC
inactive: Potency [1] | Potency [2] | Potency [3] | outcome [4] | outcome [5] | Potency [6] | Potency [7] | Potency [8] | Potency [9] | Potency [10] | Potency [11] | Potency [12] | Potency [13] | Potency [14] | Potency [15] | Potency [19] | Potency [17] | Potency [18] | Potency [20]

CC(=O)Nc1ccc(S(=O)(=O)Nc2cc(C)on2)cc1
inactive: Potency [1] | Potency [2] | Potency [3] | outcome [4] | outcome [5] | Potency [6] | Potency [7] | Potency [8] | Potency [9] | Potency [10] | Potency [11] | Potency [12] | Potency [13] | Potency [14] | Potency [15] | Potency [19] | Potency [18] | Potency [20]

N=C1N=C(N)c2ccccc21
inactive: Potency [3] | outcome [4] | outcome [5] | Potency [6] | Potency [7] | Potency [8] | Potency [9] | Potency [10] | Potency [12] | Potency [13] | Potency [14] | Potency [15] | Potency [16] | Potency [17] | Potency [18] | Potency [20]
active: Potency [1] 61.1 µM | Potency [2] 27.3 µM | Potency [11] 36.3 µM

C=COCC1CCC(CO)CC1 (stereo not given)
inactive: Potency [1] | Potency [2] | Potency [3] | outcome [4] | outcome [5] | Potency [6] | Potency [7] | Potency [8] | Potency [9] | Potency [10] | Potency [11] | Potency [12] | Potency [13] | Potency [14] | Potency [15] | Potency [19] | Potency [17] | Potency [18] | Potency [20]

From PubChem BioAssay (Tox21)
